# Data from ChEMBL document CHEMBL3988442, “University of Dundee, Small-Polar-MMV Screening Library” (2021).
# The campaign covered roughly 48,000 compounds. About 13,000 (27%) showed an effect of 50% or more. Some of the results follow.
# Test system: Wolbachia pipientis
# Test: Anti-Wolbachia Cell-Based Screen
# Format: functional
# Design: scale not given: in the data most compounds retested in dose-response had high values
# Conditions: 5 µM
row,SMILES,Percent Effect
1,Cn1cnnc1C1CCN(c2cncc(-n3cccn3)n2)CC1,0.9995%
2,Cc1occc1C(=O)N1CC[C@H]2C[C@@H](c3nnc(C4CC4)o3)O[C@@H]2C1,109%
3,Cc1nc(C2CCCN2C(=O)CCCOc2cccc(F)c2)no1 (stereo not given),-14%
4,CNc1cccc(CC2COCCN(C(=O)c3cnn(C)c3)C2)n1 (stereo not given),151.8%
5,Cn1c(C(F)(F)F)nn(CCNC(=O)NCc2ccccc2)c1=O,-13.86%
6,Fc1ccc(Cn2ncc3c2CN(c2ncccn2)C3)cc1,-12.4%
7,COC(=O)NCCC(=O)NC(c1ccc(Cl)cc1)C(F)(F)F (stereo not given),-2.05%
8,CCc1c(C)sc2ncnc(N3C[C@H](O)[C@@H](N4CCCC4)C3)c12,10.47%
9,Cn1nnnc1SCCNC(=O)C1CCN(C(=O)C2CCC2)CC1,1.92%
10,CC(C)c1nnc(CNCC2CCCN2c2cccnn2)o1 (stereo not given),-19.57%
11,Cc1nc(CN2CCN(C)C(=O)C23CCN(C(C)C)CC3)cs1.O=C(O)C(F)(F)F,114.4%
12,COc1ccc(NC(=O)N2CCC3(CC2)NC(=O)CC3C(=O)O)c(C)c1 (stereo not given),2.707%
13,CN1CCN2CCN(Cc3cnc(NCc4ccccc4)nc3)CC2C1 (stereo not given),2.574%
14,Cc1cnn(CCC(=O)N2CCCN(c3ccccc3C#N)CC2)c1,106.5%
15,COCCN1CCCC(CCCc2ccccn2)(C(N)=O)C1 (stereo not given),100.6%
16,Cc1nn(C)c(N(C)C)c1CNC(C)COc1ccc(F)cc1F (stereo not given),105.9%
17,N[C@H]1CN(C(=O)c2ccccc2OCc2ccccc2)C[C@@H]1C1CC1,10.21%
18,CCC(Nc1nnnn1-c1ccccc1)C(=O)NCc1cccs1 (stereo not given),-3.486%
19,CN(C)C(=O)N1CCC2(CCCN(c3ncccn3)C2)C1.O=C(O)C(F)(F)F (stereo not given),113.7%
20,CCOc1ccc(CC(=O)Nc2cnccc2SCCCO)cc1,9.652%
21,CCc1cnc(CCNC(=O)N2CCCC(c3ncc[nH]3)C2)s1 (stereo not given),-8.688%
22,CC(=O)N1CCC2(CC1)[C@@H]1CN(C(=O)N(C)C)C[C@@H]1C(=O)N2C,-8.179%
23,CC(=O)N1CCc2nc(N3CCCC3)nc(C)c2C1,96.78%

row,SMILES,Percent Effect
1,COCCn1cc(NCc2cn(C)nc2-c2ccncc2)cn1,0.5012%
2,O=C(NCC1CC1)[C@@H]1C[C@@H]2CCN(Cc3ccoc3)C[C@@H]2O1,93.16%
3,COCCC(=O)N1Cc2[nH]nc(COc3cccnc3)c2C1,-7.677%
4,CN(CC1CCCCO1)C(=O)c1ccnc(OC2CCC2)c1 (stereo not given),4.497%
5,Cc1oc(C(=O)O)cc1S(=O)(=O)Nc1cc(Br)ccc1Cl,106.9%
6,CC(=O)N1CCOC(c2ccnc(N(C)C)n2)C1 (stereo not given),93.18%
7,CC(C)n1cnnc1CN(C)Cc1cnc(-c2cccs2)nc1,3.781%
8,CCc1nc(C(=O)N2CCCC2)nn1-c1ccccc1Cl,13.32%
9,Cc1nc(O)c2nnn(C[C@H]3CCCN3C(=O)C(C)(C)C)c2n1,2.685%
10,CCc1cnc(NCC(CC)N2CCOCC2)nc1 (stereo not given),14.29%
11,CC(c1nc(C2CC2)no1)N(C)Cc1cccc(F)c1 (stereo not given),12.3%
12,CCN(CC)S(=O)(=O)N1CCCN(CC(=O)NC(C)C)CC1,-10.54%
13,Cc1nc(O)ccc1C(=O)N1CCCC1c1nc(-c2ccccc2)n[nH]1 (stereo not given),-6.533%
14,CCCc1cncnc1N1CCC(NCc2ccc(O)cc2)CC1,-4.089%
15,Cc1ccc(CN2CCC(Cc3nnc(CO)n3C)CC2)cc1C,-13.27%
16,Cc1cc(C(=O)NCC2CCCC2)c(C)n1-c1cccnc1,5.973%
17,CC(C(=O)N1CCOCC1)N1CCc2cncnc2C1 (stereo not given),24.13%
18,O=C1CO[C@H](c2ccc(NS(=O)(=O)c3ccccc3)cc2)[C@@H](CO)N1,-4.896%
19,COCCN(C)C[C@H]1CC[C@@H](Cc2ccc3c(cnn3C)c2)O1,-8.226%
20,O=C(Cn1nc(C(F)(F)F)c(Br)c1C1CC1)N1CCOCC1,103.1%
21,Cc1ncc(C(=O)N2CC(C(=O)N3CCOCC3)C2)c(C)n1,106.6%
22,Nc1cc(CCC2CN(Cc3ccc4cc[nH]c4c3)CCO2)ccn1 (stereo not given),120%
23,CC(C)c1nccn1C1CCCN(C(=O)c2ccn(C)c(=O)c2)C1 (stereo not given),-3.204%

row,SMILES,Percent Effect
1,Cc1ncc(C(=O)N2CCC(C(=O)NC3CCCC3)C2)c(C)n1 (stereo not given),133.9%
2,NC(=O)c1cc(C2CCCN(CCOCC(F)(F)F)C2)n[nH]1 (stereo not given),-1.839%
3,O=S1(=O)COCCN1CCOc1ccccc1,-11.75%
4,CC(C)C(Sc1nccn1C1CC1)C(=O)NCc1cccnc1 (stereo not given),93.78%
5,CN1CCOC(CNCc2csc(C3CCCC3)n2)C1 (stereo not given),96.75%
6,CN1CC2(CCN(Cc3cccnc3)CC2)c2cc(F)ccc21,3.699%
7,O=C(NC1CCN(c2ccc(-c3ccccc3F)nn2)C1)c1ccc[nH]1 (stereo not given),5.245%
8,c1cnc(N2CCO[C@H]3CN(CC4CCCC4)C[C@H]32)cn1,112.8%
9,CC(C)N(C)Cc1cnc2n1CCN(S(=O)(=O)c1ccccc1)C2.O=C(O)C(F)(F)F,114.3%
10,Cc1cnccc1N1CCCN(C(=O)CCn2ccnc2C)CC1,-14.43%
11,COc1ccccc1C(C)(C)NCc1ccco1,-0.6951%
12,Cc1nc2c(c(N3CCN(Cc4ccco4)CC3)n1)CCNCC2,3.397%
13,CC(CC(=O)Nc1ncn(CC(=O)N2CCCCCC2)n1)C1CC1 (stereo not given),14.79%
14,CC(C)(C)n1ncc(NCc2ccccc2)c(Cl)c1=O,-16.67%
15,O=C(Nc1ccccc1OCCc1ccccn1)N1CC[C@@H](O)C1,116.1%
16,Cc1nsc(N2CCN(C(=O)Nc3cccc(C#N)c3)CC2)n1,-11.67%
17,CC(C)(NCc1cccc(C(N)=O)c1)c1ccc2c(c1)OCO2,2.76%
18,CC(C)c1nc(CN(C)C(=O)CCNC(=O)c2ccccc2F)no1,-5.471%
19,COc1ccccc1CN1C(=O)O[C@@H]2CN(S(=O)(=O)N(C)C)C[C@@H]21,-2.255%
20,Cc1ccc(C(CNC(=O)c2cc(CC(C)C)nn2C)N(C)C)cc1 (stereo not given),-5.66%
21,CC(NC(=O)N(C)C1CC1)c1ccc(Oc2cccnc2)c(F)c1 (stereo not given),100.6%
22,CS(=O)(=O)NC1CCN(C(=O)NCC2CCCO2)CC1 (stereo not given),-8.8%
23,CO[C@@H]1CN(c2ccccc2)S(=O)(=O)[C@@]12CCNC2,127.8%

row,SMILES,Percent Effect
1,C=C(C)CN1CCC(NC(=O)NCCc2cccc(C(N)=O)c2)CC1,-8.268%
2,CN1CCCN(S(=O)(=O)c2cn(C)cn2)c2cc(Cl)ccc21,-2.244%
3,COCCCC(=O)NC1(c2cccc(Br)c2)CC1,-6.052%
4,CC(C)Nc1nc(-c2ccccc2)nc2c1CCN(C(=O)C1CC1)CC2.O=C(O)C(F)(F)F,99.02%
5,O=C(CC1CCCO1)NCc1ccccc1Cn1cncn1 (stereo not given),0.9316%
6,CSCc1nc(CCNC(=O)c2cnn(C(C)C)c2)cs1,-0.3441%
7,CCCn1nc(C(=O)N2CCCC2c2noc(C)n2)ccc1=O (stereo not given),-9.694%
8,Cc1ncnc(NC(CC(C)(C)C)c2cccnc2)c1C (stereo not given),-0.1537%
9,O=S(=O)(c1cccnc1)N1CCN(CC(O)c2cccs2)CC1 (stereo not given),-0.3613%
10,CCN(Cc1nc2c(cnn2C)c(=O)[nH]1)Cc1ccco1,83.36%
11,CC(C)=CCN1Cc2nnc(C3CCOCC3)n2C(Cc2c[nH]cn2)C1 (stereo not given),-4.476%
12,CC(C)n1nc2c(cc1=O)CN(c1nc3ccccc3s1)CC2,8.102%
13,CC(C)c1nccn1C1CCCN(C(=O)c2ccc3[nH]cnc3c2)C1 (stereo not given),-5.197%
14,CC(=O)c1ccc(C(=O)N2CCC(c3cc(O)nc(C)n3)CC2)s1,-1.622%
15,CCc1n[nH]c(C2CN(C(=O)c3ccnc(C)n3)CCO2)n1 (stereo not given),98.73%
16,CC(C)Nc1ncnc2c1CCN(C(=O)[C@H]1CCCO1)CC2,89.47%
17,CC(NCc1ccccc1O)c1ccc(-n2ccnc2)cc1 (stereo not given),4.863%
18,O=C(CCS(=O)(=O)C1CCCC1)NCCc1cccnc1,3.812%
19,CNS(=O)(=O)CCCN1CCCC1c1noc(C2CC2)n1 (stereo not given),-1.215%
20,Cc1ccc2c(c1)c(CNC(=O)C1CC(=O)N(C3CCCC3)C1)nn2C (stereo not given),-26.6%
21,CN(C)[C@H]1C[C@@H](Cc2cc(-c3ccc(F)cc3)on2)C1(C)C,-8.527%
